# Measurements from PubChem BioAssay (Tox21).
# Inconclusive results are not listed. Entries that show only a call come without a potency. Unmarked numbers belong to inactive results. Activity calls are given as the source filed them. Calls come from the whole dose curve; as a rule, active = well fitted curve in the direction sought with a large enough effect in the repeat runs; inconclusive = weak or mixed curves; inactive = no such curve, though single readings can be large; an effect the other way counts as inactive or inconclusive.
# Assays:
# [1] = A CellTox Green Cytotoxicity Assay to monitor cytotoxicity in HEK293 cells - 24 hour (AID 1224875); conditions: CellTox Green fluorescence; series mostly up to 76.8 µM; note: nearly all actives have a fitted effect of over 45% in size; note: potency is the fitted concentration of half-maximal effect
# Procedure, shortened: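 Fluorescence from a DNA-binding dye excluded by viable cells was measured repeatedly in the same HEK293 wells (600 cells/well) during continuous compound exposure at 37 C. Each assay gives one read point: 0, 8, 16, 24, 32 or 40 h.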
# [2] = A CellTox Green Cytotoxicity Assay to monitor cytotoxicity in HepG2 cells - 24 hour (AID 1224878); conditions: CellTox Green fluorescence; series mostly up to 76.8 µM; note: nearly all actives have a fitted effect of over 45% in size; note: potency is the fitted concentration of half-maximal effect
# Procedure, shortened: (§1)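 Real-time cytotoxicity: fluorescence of a cell-impermeant cyanine dye binding DNA of dead HepG2 cells, measured repeatedly (0–40 h) during compound exposure at 37 C. Cells seeded 600/well with reagent, dosed after 5 h.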
# [3] = A CellTox Green Cytotoxicity Assay to monitor cytotoxicity in HepG2 cells - 40 hour (AID 1224879); conditions: CellTox Green fluorescence; series mostly up to 76.8 µM; note: nearly all actives have a fitted effect of over 40% in size; note: potency is the fitted concentration of half-maximal effect
# Procedure, shortened: as §1
# [4] = qHTS RealTime-Glo MT Cell Viability Assay in HEK293 cells - 0 hour (AID 1224880); conditions: RealTime-Glo luminescence; series mostly up to 76.8 µM; note: top concentration of the series differs between compounds; nearly all actives have a fitted effect of over 45% in size
# Procedure, shortened: (§2)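 Luminescence, which tracks viable cell number through reduction of the prosubstrate to a NanoLuc substrate, was read over continuous 37 C culture. Cells (600/well) were premixed with reagent and rested 5 h before 23 nL of compound in DMSO was pinned.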
# [5] = qHTS RealTime-Glo MT Cell Viability Assay in HepG2 cells - 8 hour (AID 1224873); conditions: RealTime-Glo luminescence; series mostly up to 76.8 µM; note: nearly all actives have a fitted effect of over 55% in size
# Procedure, shortened: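 HepG2 cells (600/well) mixed with RealTime-Glo MT reagent, settled 5 h at 37 C/5% CO2 before compound addition. Nonlytic NanoLuc luminescence from viable-cell prosubstrate reduction read repeatedly during 40 h treatment at 37 C.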
# [6] = qHTS RealTime-Glo MT Cell Viability Assay in HEK293 cells - 40 hour (AID 1224874); conditions: RealTime-Glo luminescence; max response: active compounds read low; note: nearly all actives have a fitted effect of over 50% in size; note: potency is the fitted concentration of half-maximal effect
# Procedure, shortened: as §2
# [7] = qHTS RealTime-Glo MT Cell Viability Assay in HepG2 cells - 32 hour (AID 1224877); conditions: RealTime-Glo luminescence; series mostly up to 76.8 µM; note: nearly all actives have a fitted effect of over 55% in size; note: potency is the fitted concentration of half-maximal effect
# Procedure, shortened: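 Cells + NanoLuc/prosubstrate dispensed (600 cells/well) → 5 h at 37 C/5% CO2 → compounds in DMSO transferred → 40 h incubation at 37 C, luminescence read at 0, 8, 16, 24, 32, 40 h.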
# [8] = qHTS RealTime-Glo MT Cell Viability Assay in HEK293 cells - 16 hour (AID 1224872); conditions: RealTime-Glo luminescence; series mostly up to 76.8 µM; note: top concentration of the series differs between compounds; nearly all actives have a fitted effect of over 50% in size
# Procedure, shortened: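 Tox21 10K qHTS, HEK293, 600 cells/well, RealTime-Glo reagent co-dispensed with cells; 5 h preincubation, compound by pintool, 37 C, luminescence at 0–40 h.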
# [9] = A CellTox Green Cytotoxicity Assay to monitor cytotoxicity in HepG2 cells - 16 hour (AID 1224876); conditions: CellTox Green fluorescence; series mostly up to 76.8 µM; note: nearly all actives have a fitted effect of over 45% in size; note: potency is the fitted concentration of half-maximal effect
# Procedure, shortened: as §1
SMILES,Potency [1],Potency [2],Potency [3],Potency [4],Potency [5],max response [6] [%],Potency [7],Potency [8],Potency [9],Potency [6]
COC(=O)C1=C(C)NC(C)=C(C(=O)OCCN2CCN(C(c3ccccc3)c3ccccc3)CC2)C1c1cccc([N+](=O)[O-])c1 (stereo not drawn),inactive,inactive,inactive,inactive,–,–,–,–,–,–
CC1(C)CCC[C@]2(C)[C@H]3CCO[C@]3(C)CC[C@@H]12,–,inactive,inactive,inactive,inactive,4.7,inactive,–,–,–
C=C(C)C(=O)OCCCCCCCCCC,–,inactive,inactive,inactive,inactive,–,inactive,inactive,inactive,–
Cc1ccc(-c2ccccc2)cc1,inactive,43.6 µM (active),43.6 µM (active),inactive,inactive,–,inactive,inactive,–,–
CCn1c2ccccc2c2cc([N+](=O)[O-])ccc21,inactive,inactive,inactive,inactive,–,-23.8,inactive,–,inactive,–
CC[N+](CC)(CC)CCOc1ccc(/C=C/c2ccccc2)cc1,–,inactive,–,–,inactive,–,26.8 µM (active),inactive,inactive,–
OCCN1CCN(CCCN2c3ccccc3Sc3ccc(C(F)(F)F)cc32)CC1,–,26.8 µM (active),26.8 µM (active),–,–,–,–,–,–,23.9 µM (active)
CC(=O)c1ccc(C(C)=O)cc1,inactive,inactive,inactive,inactive,inactive,-3.34,inactive,–,inactive,–
COc1cccc(OC)c1C(=O)O,–,inactive,inactive,inactive,inactive,–,inactive,inactive,inactive,–
Cc1cc(-c2ccc(N=Nc3cc(S(=O)(=O)O)c4ccccc4c3N)c(C)c2)ccc1N=Nc1cc(S(=O)(=O)O)c2ccccc2c1N,–,inactive,inactive,inactive,inactive,–,inactive,–,inactive,–
O=C(O)c1cc(N=Nc2ccc([N+](=O)[O-])cc2)ccc1O,inactive,inactive,inactive,–,inactive,–,inactive,–,inactive,–
COc1ccc2cc1Oc1ccc(cc1)C[C@H]1c3c(cc4c(c3Oc3cc5c(cc3OC)CCN(C)[C@@H]5C2)OCO4)CCN1C,–,23.9 µM (active),21.3 µM (active),inactive,–,–,23.9 µM (active),–,19 µM (active),6.74 µM (active)
C=CCCC(=O)/C=C/C1C(C)=CCCC1(C)C (stereo not drawn),34.7 µM (active),inactive,inactive,–,inactive,-12.7,inactive,–,inactive,–
CC(C)(C)c1csc(-c2cc3cc(OCc4ccccc4CC(=O)O)ccc3o2)n1,54.9 µM (active),54.9 µM (active),54.9 µM (active),inactive,–,–,inactive,–,54.9 µM (active),38.9 µM (active)
C/C=C/C=C/COC(=O)C(C)C,inactive,–,43.6 µM (active),inactive,inactive,–,–,–,inactive,–
CCCCCCCCCCCCOC(=O)c1ccc(O)cc1,inactive,inactive,inactive,inactive,inactive,–,inactive,–,inactive,–
